# From PubChem BioAssay (NCATS)
# Inconclusive results are not listed. Where a call stands in place of a potency, no number is given. Active and inactive are the calls of the source. Unless noted, calls come from the whole dose curve.
# How the values were obtained:
# [1] = qHTS for Inhibitors of the Functional Ribonucleoprotein Complex (vRNP) of Lymphocytic Choriomeningitis Arenaviruses (LCMV): Viability assay - alamar blue signal for LCMV Primary Screen (AID 1347085; calls by dose curve; tested in HEK293 reporter line; note: nearly all actives have a fitted effect of over 80% in size; note: potency is the fitted concentration of half-maximal effect)
# [2] = target: Nucleoprotein (Lymphocytic choriomeningitis virus (strain Armstrong)) (UniProt P09992); assay: qHTS for Inhibitors of the Functional Ribonucleoprotein Complex (vRNP) of Lymphocytic Choriomeningitis Arenaviruses (LCMV): LCMV Primary Screen - GLuc reporter signal (AID 1347086); note: nearly all actives have a fitted effect of over 70% in size; note: potency is the fitted concentration of half-maximal effect
# [3] = Cytotoxicity counterscreen for inhibitors of SARS-CoV-2 cell entry (AID 1645845); note: nearly all actives have a fitted effect of over 50% in size
# Summary of the method: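 HEK293-ACE2 cells (Expi293F stably expressing human ACE2) seeded overnight, then compound for 1 h plus 48 h at 37C. Viability as ATP content by luminescence; normalized to wells with cells and media-only wells.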
# [4] = Primary qHTS to identify inhibitors of SARS-CoV-2 cell entry (AID 1645846); conditions: activity change, negative = inhibition: at 57.1 µM (top of the series) unless noted; note: nearly all actives have a fitted effect of over 45% in size
# Summary of the method: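 Luminescence readout (Bright-Glo luciferase) 48 h after pseudoparticle addition. HEK293-ACE2 cells, 1500/well; compound pre-incubation 1 h; Normalized to spike PP and bald PP.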
# [5] = target: Alpha-galactosidase (Coffea arabica) (UniProt Q42656); assay: Counterscreen for Glucocerebrosidase Inhibitors: qHTS Assay for Coffee Bean alpha-Galactosidase at pH 4.5 (AID 957; active = well fitted curve in the direction sought with a large enough effect; an effect the other way counts as inactive or inconclusive)
# Summary of the method: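 Coffee bean enzyme (2 nM) with 80 uM 4-methylumbelliferyl alpha-D-galactopyranoside in 50 mM citric acid, 0.005% Tween-20, pH 4.5, 20 min at room temperature; compounds 0.7 nM–77 uM. Stopped at pH 10, fluorescence 365/440 nm; AC50 from Hill fits.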
# [6] = Inducers of the Endoplasmic Reticulum Stress Response (ERSR) in human glioma: Validation (AID 504836; active = well fitted curve in the direction sought with a large enough effect; an effect the other way counts as inactive or inconclusive)
# Summary of the method: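 Stably transfected U87-MG glioma cells carrying a GRP78-based luciferase sensor; 16 h compound incubation. Luminescence end-point read 10 min after Bright-Glo addition at room temperature.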
# [7] = target: Alpha-galactosidase (Coffea arabica) (UniProt Q42656); assay: Counterscreen for Glucocerebrosidase Inhibitors: qHTS Assay for Coffee Bean alpha-Galactosidase at pH 5.9 (AID 998; active = well fitted curve in the direction sought with a large enough effect; an effect the other way counts as inactive or inconclusive)
# Summary of the method: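 Green coffee bean enzyme (2 nM) with 4-methylumbelliferyl alpha-D-galactopyranoside (80 uM) in 50 mM citric acid, 0.005% Tween-20, pH 5.9, 20 min at room temperature; compounds 0.7 nM–77 uM. Stopped at pH 10, fluorescence Ex365/Em440; Hill-fit AC50.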
# [8] = Confirmatory qHTS to identify inhibitors of SARS-CoV-2 cell entry (AID 1645844); note: potency is the fitted concentration of half-maximal effect; nearly all actives have a fitted effect of over 45% in size
# Summary of the method: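 HEK293-ACE2 cells were pretreated 1 h with compound, then infected with MLV-based pseudoparticles bearing C-terminally truncated Wuhan-Hu-1 spike for 48 h at 37C; luciferase luminescence normalized to spike PP and bald PP wells.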
# Chain of Alpha-galactosidase (Coffea arabica) (Q42656 whole entry, looked up): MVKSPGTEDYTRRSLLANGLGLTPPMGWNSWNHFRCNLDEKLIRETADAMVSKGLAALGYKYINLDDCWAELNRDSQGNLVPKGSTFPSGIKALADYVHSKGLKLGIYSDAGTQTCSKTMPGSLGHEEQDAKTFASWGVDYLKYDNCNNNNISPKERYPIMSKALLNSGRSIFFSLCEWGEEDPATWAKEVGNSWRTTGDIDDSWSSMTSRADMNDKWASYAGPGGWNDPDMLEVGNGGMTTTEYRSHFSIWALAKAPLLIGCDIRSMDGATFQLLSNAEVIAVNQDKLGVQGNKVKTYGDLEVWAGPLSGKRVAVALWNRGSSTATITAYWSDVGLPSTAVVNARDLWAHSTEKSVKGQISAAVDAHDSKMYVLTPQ
# Chain of Nucleoprotein (Lymphocytic choriomeningitis virus (strain Armstrong)) (P09992 whole entry, looked up): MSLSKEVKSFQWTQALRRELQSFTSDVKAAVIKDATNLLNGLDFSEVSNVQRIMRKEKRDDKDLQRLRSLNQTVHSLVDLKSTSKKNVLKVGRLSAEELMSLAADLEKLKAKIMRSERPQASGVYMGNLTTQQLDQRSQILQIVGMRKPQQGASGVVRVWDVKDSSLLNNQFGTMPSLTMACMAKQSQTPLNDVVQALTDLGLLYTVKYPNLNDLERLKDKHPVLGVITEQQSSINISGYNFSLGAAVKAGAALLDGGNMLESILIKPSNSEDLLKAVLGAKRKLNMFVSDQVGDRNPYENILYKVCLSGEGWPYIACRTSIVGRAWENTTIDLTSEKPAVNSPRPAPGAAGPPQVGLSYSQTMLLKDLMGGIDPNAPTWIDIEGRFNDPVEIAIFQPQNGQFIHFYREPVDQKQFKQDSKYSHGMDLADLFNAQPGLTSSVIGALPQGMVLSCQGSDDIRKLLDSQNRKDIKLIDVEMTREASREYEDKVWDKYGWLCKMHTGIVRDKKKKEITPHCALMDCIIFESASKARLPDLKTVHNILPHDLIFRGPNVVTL
structure (smiles),measurement,setting,value
O=S(=O)(NCCNCC=Cc1ccc(Br)cc1)c1cccc2cnccc12,Potency,[1],inactive
same,Potency,[2],inactive
NS(=O)(=O)c1ccc(NC2=CC(=O)c3ccccc3C2=O)cc1,Potency,[1],38.5 µM (active)
same,Potency,[2],12.2 µM (active)
same,Potency,[3],inactive
same,Potency,[4],inactive
O=C1Cc2c([nH]c3ccc(Br)cc23)-c2ccccc2N1,outcome,[5],inactive
same,outcome,[6],inactive
same,Potency,[1],inactive
same,Potency,[2],inactive
O=C(CC(O)CCc1ccccc1)c1ccc(O)cc1 (stereo unspecified),Potency,[2],inactive
Cc1ccc(O)c(N=Nc2ccccc2)n1,outcome,[5],inactive
same,outcome,[7],inactive
same,outcome,[6],inactive
same,Potency,[1],inactive
same,Potency,[2],inactive
CCCC(=O)OCCC(C)C,Potency,[1],inactive
same,Potency,[2],inactive
CC(C)(C)c1nc2c3cc[nH]c(=O)c3c3cc(F)ccc3c2[nH]1,Potency,[1],inactive
same,Potency,[2],inactive
same,Potency,[8],1.71 µM (active)
same,Potency,[3],inactive
COC(=O)C12OCC34C(CC5C(C)=C(O)C(=O)CC5(C)C3C(O)C1O)OC(=O)C(OC(=O)C=C(C)C)C24 (stereo unspecified),Potency,[2],inactive
O=C1NC(=O)/C(=C/c2ccc3nccnc3c2)S1,outcome,[6],inactive
same,Potency,[1],inactive
same,Potency,[3],inactive
same,Potency,[4],inactive
COc1ccc(C(=O)/C=C/c2ccc(OC)cc2OC)c(O)c1,Potency,[1],inactive
same,Potency,[2],inactive
CCCCCC(=O)N[C@@H](c1ccccc1)[C@@H](O)C(=O)O[C@H]1C[C@@]2(O)[C@@H](OC(=O)c3ccccc3)C3[C@](C)(C(=O)[C@H](OC(C)=O)C(=C1C)C2(C)C)[C@@H](O)C[C@H]1OC[C@@]31OC(C)=O (stereo partly specified),Potency,[1],inactive
same,Potency,[2],inactive
CC(=O)/C=C1\C(=O)N(C)c2ccccc21,outcome,[6],inactive
same,Potency,[1],inactive
CN(C)c1ccc2cc(C(=O)N[C@@H](CCCN=C(N)CCl)C(=O)NCc3ccccc3)ccc2c1,Potency,[1],34.3 µM (active)
same,Potency,[3],inactive
same,"activity change, negative = inhibition",[4],-26.4%
